Compounds with a hit are over-represented: about 3.7% of the library has one in this group of screens.
tim10-1 inh – inhibits growth of tim10-1 mutant yeast. AID 463190. S. cerevisiae tim10-1 ts strain growth, BacTiter-Glo, 24 h. 2.2% of 330,000 active. inhibition, % at 20 µM;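 active = inhibition of at least 40%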;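 note: mutant grown at 25 °C; 0% = DMSO wells with yeast and 100% = wells holding no yeast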
tim23-1 inh – growth inhibitors of tim23-1 mutant yeast. 1.3% of 330,000 active. S. cerevisiae tim23-1 growth, BacTiter-Glo luminescence, 24 h. inhibition, % at 20 µM;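 active = growth inhibition of the mutant yeast at or above 50%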;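 note: temperature-sensitive mutant grown at 25 °C; plate controls were DMSO-treated mutant yeast for no effect and medium wells lacking yeast for full effect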
TIM10 inh – TIM10 yeast growth inhibition; S. cerevisiae TIM10 strain growth, BacTiter-Glo luminescence, 24 h; 1.4% of 330,000 active; inhibition, % at 10 µM;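 active = inhibition of 40% or more at the single tested concentration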;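 note: wild-type TIM10 isogenic control strain grown at permissive 25 °C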
PfHsp90 yeast 2 – growth inhibition of yeast expressing Plasmodium Hsp90 | S. cerevisiae expressing PfHsp90, BacTiter-Glo ATP, 48 h; yeast lacking PDR1 and PDR3 efflux regulators | inhibition, % at 9.4 µM | 0.32% of 310,000 active | AID 504621;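 active = every replicate shows inhibition above about 80%, whatever the replicate mean, limit read from the data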;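 note: 0% = DMSO neutral controls and 100% = 20 µM radicicol positive controls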
NLRP3 yeast inh – NALP3 inhibition in yeast; 0.39% of 330,000 active; inhibition, % at 10 µM; Yeast reconstituted NLRP3/ASC/caspase-1, beta-gal luminescence, 24 h;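 active = inhibition of 50% or more; inactive = inhibition below 50%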;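 note: plate controls were induced DMSO wells for no effect and uninduced yeast grown without galactose for full effect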
tim10-1 confirm – tim10-1 yeast growth inhibition, confirmed | shares compounds with tim10-1 inh | S. cerevisiae tim10-1 ts strain growth, BacTiter-Glo, 24 h | inhibition, % at 20 µM | 56% of 7,400 active | AID 463213;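 active = inhibition of yeast growth at or above a set limit in either of two repeat tests at 20 µM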;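 note: tim10-1 mutant grown at permissive 25 °C to find synthetic lethal compounds; 0% = DMSO yeast wells and 100% = medium wells without yeast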
Numbers without * were called inactive; . = not tested or not shown.

SMILES	tim10-1 inh	tim23-1 inh	TIM10 inh	PfHsp90 yeast 2	NLRP3 yeast inh	tim10-1 confirm
CC/C(=N\NC(=S)Nc1cc(C)ccc1C)c1ccc(OC(F)F)cc1	58*	49	31	-15	26	36*
CC(=O)N1CCC2(CC1)C(C#N)=C(N)Oc1n[nH]c(C)c12	19	5	9	-11	-3	.
CC1CCN(S(=O)(=O)c2ccc(NC(=O)c3ccncc3)cc2)CC1	37	30	18	-37	18	.
COC(=O)c1ccccc1NC(=O)CSc1nc(O)cc(=O)n1C1CCCC1	46*	17	5	22	11	24
COc1ccccc1CN(C)C(=O)c1ccc(S(=O)(=O)NCc2ccco2)cc1	10	-6	8	-6	14	.
S=C(Nc1ccccn1)NC1CCCCC1	40	37	9	-27	17	6
Cc1ccc(S(=O)(=O)N2CCN(CC(O)COc3ccccc3)CC2)cc1 (stereo not given)	10	22	6	-28	22	.
CNc1sc(C(=O)c2ccc(F)cc2)c(N)c1-c1nc2ccccc2s1	41*	42	35	-10	38	23
O=C(COC(=O)Cc1c(F)cccc1Cl)Nc1ccc2[nH]c(=O)[nH]c2c1	3	6	-2	-2	13	.
CCCCN1/C(=C/c2ccc3ccccc3[n+]2CC)Sc2ccccc21	60*	39	-45	-8	14	57*
Cc1cc(C)c(C(=O)N2CCCC(N3CCN(c4cccc(C(F)(F)F)c4)CC3)C2)o1 (stereo not given)	44*	24	20	-12	0	21
COc1ccc(OC)c(C(=O)N(C)C2CCCN(Cc3ccccc3F)C2)c1 (stereo not given)	11	8	4	18	-4	.
CC(/C=C1\SC(=S)N(NC(=O)c2cccc(O)c2)C1=O)=C\c1ccccc1	51*	42	11	-100	9	31*
O=C(CSc1ccccc1)Nc1ccc2sccc2c1	9	5	5	-7	37	.
COc1ccc(OC)c(NC(=O)Nc2ccc3c(c2)OCO3)c1	40*	36	2	-7	17	27
COc1ccc2[nH]c(=O)c(CN(CC3CCCO3)C(=S)Nc3ccccc3)cc2c1 (stereo not given)	14	16	4	-6	3	.
CCOC(=O)C1CCCN(c2c(N3CCN(c4ccccn4)CC3)c(=O)c2=O)C1 (stereo not given)	-28	-6	2	11	6	.
Fc1ccc(NC(=S)Nc2cccc3ccccc23)cc1F	42*	35	23	-2	16	30
O=C(NNC(=O)c1cc(-c2ccc(Cl)c(Cl)c2)nc2ccccc12)Nc1ccccc1	10	4	10	10	9	.
Cc1cccc(NC(=O)c2cc(-c3ccco3)nc3ccccc23)n1	41*	26	25	-30	15	17
O=C1/C(=C/c2ccc([N+](=O)[O-])cc2)C=C(c2ccccc2)N1c1ccc(O)cc1	41*	1	18	-9	9	37*
CCOc1ccc(-n2c(CCc3ccccc3)n[nH]c2=S)cc1	41*	17	24	-13	13	18
COc1cc(SC)ccc1C(=O)NNC(=O)c1cc(C)oc1C	53*	44	23	46	34	26
Cc1onc(-c2ccccc2Cl)c1C(=O)N1C=CC(C(F)(F)Cl)=NCC1	14	22	3	-13	33	.
CC(Sc1nncs1)C(=O)Nc1ccc(Cl)cn1 (stereo not given)	9	-7	-8	-11	12	.
SMILES	tim10-1 inh	tim23-1 inh	TIM10 inh	PfHsp90 yeast 2	NLRP3 yeast inh	tim10-1 confirm
Cc1ccc(S(=O)(=O)N2CCOC2CNC(=O)C(=O)NCc2ccc3c(c2)OCO3)cc1 (stereo not given)	12	7	2	10	19	.
COc1ccc(Cl)cc1C(=O)Nc1ccc2c(c1)OCO2	46*	38	18	.	24	35*
Cc1csc(NC(=O)CNC(=O)OCc2ccccc2)n1	5	10	-5	18	13	.
Cc1c(NC(=O)/C(C#N)=C/c2ccc(-c3ccc(Cl)cc3)o2)c(=O)n(-c2ccccc2)n1C	42*	32	34	-4	7	30*
CCOC(=O)c1c(C)[nH]c(C(=O)N2CCc3cc(OC)c(OC)cc3C2)c1C	20	9	6	.	17	.
COc1ccc(CN2CCN(Cc3c[nH]c4ccccc34)CC2CCO)c(F)c1 (stereo not given)	-10	2	3	-24	0	.
Cc1cccc(N2CCN(CC(=O)Nc3ccc(S(=O)(=O)N4CCOCC4)cc3)CC2)c1C	41*	23	22	-14	17	19
O=C1C2Sc3[nH]c(=O)sc3C(c3ccccc3)C2C(=O)N1c1ccc(Cl)cc1 (stereo not given)	42*	40	39	0	11	29
CCCCn1c(/N=C/c2c[nH]c3ccccc23)nc2ccccc21	41*	33	2	18	27	22
Cc1cccc(NC(=S)/N=C(\N)Nc2nc(C)c3ccccc3n2)c1	44*	35	33	-4	19	27
COc1ccc2nc(N/C(N)=N/C(=S)Nc3ccccc3)nc(C)c2c1	50*	44	37	-51	21	19
CC(C)CC1Nc2ncnc(N3CCCCC3)c2N(Cc2ccc(Br)cc2)C1=O (stereo not given)	41*	37	38	-41	1	32*
CC(C)C(Cl)=NOC(=O)Nc1ccc(F)cc1	.	.	.	-9	.	.
O=C(O)CC/C(=N\NC(=O)c1ccncc1)c1ccccc1	6	-5	1	2	12	.
COc1cccc(NC(=O)NC2CCN(CC(=O)Nc3ccccc3[N+](=O)[O-])CC2)c1	21	21	2	-4	17	.
COc1ccc(N2C(=O)CC(Sc3nc4ccccc4s3)C2=O)cc1 (stereo not given)	41*	34	21	-3	12	33*
O=C(Nc1cc(C(=O)Nc2ccccc2C(=O)O)cc(C(=O)Nc2ccccc2C(=O)O)c1)c1ccccc1	7	13	0	.	1	.
COc1ccc(C(=O)C(C)N(C(=O)c2ccc(Cl)cc2Cl)N2C(=O)C3C4C=CC(C4)C3C2=O)cc1 (stereo not given)	47*	42	22	24	10	21
O=C(O)CN1C(=O)/C(=C\c2cc(Br)ccc2OCc2ccccc2Cl)SC1=S	17	33	25	-1	6	.
O=C(C1CCN(S(=O)(=O)c2cccc3cccnc23)CC1)N1CC=C(c2ccccc2)CC1	43*	29	28	.	5	17
Fc1ccc(Cn2nnnc2C(c2ccc(Cl)cc2)N2CCSCC2)cc1 (stereo not given)	42*	35	40	17	11	31
Cc1nc(Nc2cccc(Cl)c2)c2oc3ccccc3c2n1	32	43	33	-9	13	.
Nc1c(C(=O)NC2CCCC2)sc2nc(-c3cccs3)ccc12	40*	22	30	-3	10	32*
CCCCC(=O)NC(=S)Nc1ccc(NC(=O)C(C)C)c(OC)c1	43*	31	17	8	-9	21
CN=C(Nc1cc(Cl)ccc1Cl)SC1CC(=O)N(c2ccc(C(=O)OC)cc2)C1=O (stereo not given)	44*	42	14	.	35	42*

Source: PubChem BioAssay (several laboratories)
